Compounds without any hit were thinned out: in the full panel of roughly 83,000, 20% have a hit.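 Growth was measured after 48 h exposure to one concentration of compound in 96-well plates. Values under 10 count as active.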 Unmarked numbers belong to inactive results. Active and inactive are the calls of the source.
system: MDA-MB-231 breast; test: NCI-60 one-dose screen, 48 h (100 = growth as untreated, 0 = no growth, -100 = all killed); conditions: 10 µM unless noted

In order of rising growth:
1. COc1ccccc1CNCCCN1C(=O)c2ccc3c4c(ccc(c24)C1=O)C(=O)N(CCCNCCCCNCCCN)C3=O  15%
2. CCN(CC)c1ccc2[nH]c3c(C(N)=O)cc(=O)c(=O)c=3oc2c1  18%
3. CC(C)(C)n1cc(-c2ccnc(NCCCNS(=O)(=O)c3ccc(F)cc3)c2)c(-c2cccc(O)c2)n1  33.2%
4. CC(C)(C)n1cc(-c2ccnc(NCCCNS(=O)(=O)c3ccccc3)c2)c(-c2cccc(O)c2)n1  38.6%
5. Nc1cccc(-c2nc3sccn3c2-c2ccnc(NCCNS(=O)(=O)c3ccc(C(F)(F)F)cc3)n2)c1  46%
6. NC1=NC(SCc2ccccc2CCl)c2ncn(Cc3ccccc3CCl)c2N1 (centres undefined)  47.5%
7. Oc1ccc2cc(Br)ccc2c1-c1c(O)ccc2cc(Br)ccc12  50.1%
8. Cc1cc(N/N=C/c2nc(-c3ccccc3)oc2C)c2cc(Br)ccc2n1  53.5%
9. COc1ccc(C(=O)c2cc(OC)c(OC)c(OC)c2OC)cc1O  56%
10. CCN(CC)c1ccc(/C=C2\Oc3ccc(O)c(I)c3C2=O)cc1  65.8%
11. Cc1ccc(-c2cc3nc(C(Cl)Cl)nc(-c4ccccc4C)n3n2)cc1  66.8%
12. CN(C[C@H]1Cc2c(cccc2N2CCN(Cc3ccccn3)CC2)CN1)[C@H]1CCCc2cccnc21  70.2%
13. c1cc2[nH]ncc2cc1-c1nc2ccc3[nH]ncc3c2c2c1CCC2  70.2%
14. O=[N+]([O-])c1cccc(-c2nc3sccn3c2-c2ccnc(NCCCNS(=O)(=O)c3ccc(Cl)cc3)n2)c1  70.8%
15. FC(F)(F)c1cccc(-c2cn3c(ccc4ccccc43)n2)c1  79.2%
16. O=C1Nc2ccc(Cl)cc2C12Nc1cc(Cl)ccc1S2 (centres undefined)  83.2%
17. O=[N+]([O-])c1ccc(C(c2ccccc2)c2ccccc2)cc1  86.3%
18. C=C1CCC2C3(C)COC(c4c(OC)cccc4OC)OC3CCC2(C)C1C/C=C1/C(=O)OCC1O (centres undefined)  86.7%
19. Nc1nc(-c2ccccc2)c(CCCOc2ccc(NC(=O)CBr)cc2)c(=O)[nH]1  87.4%
20. CCC(=O)Oc1ccc(/C(=C(/C)Cc2cccc(OC)c2)c2ccc(OCCN(C)C)cc2)cc1  88.2%
21. COc1ccc(-c2nc(N3CCCC3=O)sc2Br)cc1OC  93.7%
22. COc1cc(-c2nc(N=Nc3c(O)[nH]c4ccc(Br)cc34)[nH]c(=O)c2C#N)cc(OC)c1OC  93.9%
23. c1ccc(-c2nnc(-c3ccccn3)s2)nc1  95.1%
24. Cc1csc(NC(c2ccccc2)c2c(C)nc3ccccn23)n1 (centres undefined)  96.8%
25. CCCCCCN1CSC(=S)N(CCCCCC)C1  97.4%
26. CC1(c2ccc(Cl)cc2)OC(=O)CC(=O)O1  98.2%
27. CCNc1nc(S(=O)(=O)CC)nc2ccccc12  102%
28. CNc1ccc(Br)c2c1C(=O)c1ccccc1C2=O  103%
29. Cc1ccc(S(=O)(=O)Nc2c(Br)cc(Br)cc2C(N)=O)cc1  103%
30. NC(N)=Nc1nc2ccccc2o1  103%
31. Nc1ccc(C(=O)CSc2nc3ccccc3[nH]2)cc1  105%
32. CN(C)CCOC(=O)Nc1ccccc1Cl  107%
33. C=C(C)[C@@H]1C[C@H](O)Cc2cc(F)ccc2N1  108%
34. CC(C)(C)OC(=O)NC(CSCc1ccccc1)C(=O)ON1C(=O)CCC1=O (centres undefined)  111%
35. O=C(CCl)N(C1CCCCC1)C1CCCCC1  120%

For `O=C1/C(=C/c2ccc(Cl)cc2)CN(C(=O)CCN2CCC(=NO)CC2)C/C1=C\c1ccc(Cl)cc1`, the growth was -83.1% (active).
With `O=C1/C(=C/c2ccccc2)CN(C(=O)CCN2CCC(=NO)CC2)C/C1=C\c1ccccc1` the growth was -32.1% (active).
`COc1ccc(-c2ccc(-c3ccc(C(=N)N)s3)s2)cc1Cl` was tested, and the growth was -42.3% (active).
In the case of `COc1ccc2c(c1)[nH]c(=O)c1c3cc(OC)ccc3cn21`, the growth is reported as 0.629% (active).
